Source: PubChem
In the library only some 3.8% were active in any assay of this set; here they are far more common.
ATXN2 expr inh – ATXN2 expression inhibition; HEK-293 ATXN2-luciferase reporter, luminescence, 24 h; Potency, µM (top dose mostly 57 µM), inactives show at the top dose activity change, negative = inhibition, hits mostly inhibitors; 360,000 tested, 0.72% active; AID 1745845; further: on the % scale 0 is the no-effect control and ±100 the full control effect; nearly all actives have a fitted effect of over 55% in size
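qHTS (up to 57 uM final) was run with 24 h compound exposure of reporter cells at 37 °C. Each well was multiplexed: SteadyGlo luminescence measured ATXN2-luciferase expression after a fluorogenic Gly-Phe-AFC viability readout (25 uM final).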
S2 tox – viability counter-screen for ATXN expression inhibitors; S2 cells (HEK-293 line with an ATXN2-luciferase reporter) viability, CellTiter-Fluor protease fluorescence, 24 h; AID 651635; Potency, µM (doses to about 56.7 µM), actives largely listed as cytotoxic; 400,000 tested, 0.49% active; further: nearly all actives have a fitted effect of over 40% in size
HT1080NT lethal – kills 2HG-producing HT-1080-NT fibrosarcoma cells | HT-1080-NT fibrosarcoma viability, CellTiter-Glo ATP luminescence, 48 h | Potency, µM (top dose mostly 46.1 µM), inactives show at the highest dose activity, negative = less viability, actives largely listed as cytotoxic | 360,000 tested, 1.6% active | AID 686970;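 further: NT is the 2HG producing partner of a matched IDH1 knockdown line; 0% = DMSO-treated cells and -100% = media-only wells without cells; nearly all actives have a fitted effect of over 55% in size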
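Viability by CellTiter-Glo luminescence after 48 h compound exposure at 37C of HT-1080-NT cells (750/well, RPMI, 5% FBS). % activity scaled between DMSO wells and medium-only wells, then curve-fitted and categorized by curve class.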
HepG2 viability – counter-screen for TGF-b inhibitors: cytotoxicity in HepG2 cells; HepG2 CAGA-GFP viability, ATP luminescence, 18 h; Potency, µM (highest dose often 46.1 µM), for inactives: at the highest dose activity change, negative = cytotoxicity, usual class: cytotoxic; 410,000 tested, 0.76% active
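HepG2 CAGA-GFP cells (1000/well, DMEM with 1% FBS) received compound, then TGF-beta at 500 pg/mL final, and were incubated 18 hours at 37 degrees C. Viability was read by CellTiter-Glo luminescence. Media-only wells were set as complete cell-killing and DMSO as no toxicity.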
TGFb inhibitor – TGF-b pathway inhibition. AID 588855. HepG2 CAGA-GFP TGF-b/SMAD3 reporter, GFP fluorescence, 18 h; TGF-beta stimulated, 500 pg/mL final. Potency, µM (doses to about 46.1 µM), without a hit: top-dose activity, negative = inhibition, actives largely listed as inhibitors. 410,000 tested, 1.2% active; further: on the % scale 0 is the no-effect control and ±100 the full control effect; nearly all actives have a fitted effect of over 65% in size
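Cell-based qHTS in HEPG2 carrying a CAGA-GFP Smad reporter; compounds added before 500 pg/mL final TGF-beta, 18 h incubation at 37 degrees C, GFP fluorescence quantified per cell by imaging cytometry.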
HT1080 IDH1KD tx – toxicity to HT-1080 IDH1 knockdown cells (counter line); HT-1080 IDH1 knockdown viability, ATP luminescence, 48 h; Potency, µM (series often up to 46.1 µM), without a hit: at the top dose activity, negative = toxicity, hits mostly cytotoxic; 360,000 tested, 2% active;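 further: 0% = DMSO wells and -100% = cell-free medium wells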
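IDH1KD HT-1080 cells, 750/well, RPMI + 5% FBS; compound pinned after 2 h settling; 48 h, 37 °C; CellTiter-Glo luminescence; % activity normalised to DMSO and no-cell wells; curves fitted, classed by r2 and efficacy.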
The depositor's hits bear a star; i = inactive; ? = inconclusive; . = not tested or not shown; [ ] = another dose, or the depositor's remark. The call rests on the fitted dose curve; in most records, active means well fitted curve in the direction sought with a large enough effect; inconclusive means small, poorly fitted or top-dose-only effect, or another doubt; inactive means no such curve, though single readings can be large; an effect the other way counts as inactive or inconclusive. Potency means the concentration at half of the fitted maximal effect.

SMILES	ATXN2 expr inh	S2 tox	HT1080NT lethal	HepG2 viability	TGFb inhibitor	HT1080 IDH1KD tx
COc1cc(OC)c2c(-c3ccccc3)cc(=O)oc2c1C(CCN1CCCCC1)c1ccc2c(c1)OCO2 (stereo unspecified)	-17.4%	?	1.3%	-26.3%	?	-14.4%
CCOC(=O)c1c(NC(=O)CSc2cn(CCNC(=O)c3ccc(OC)c(OC)c3)c3ccccc23)sc2c1CCCC2	-9.9%	?	.	-22.4%	?	.
Cc1[nH]n(-c2cccc3ccccc23)c(=O)c1C=Nc1ccc2[nH]c(=O)[nH]c2c1	-0.3%	i	13.4%	15.3%	-6.7%	9.7%
O=C(Cn1cnc2c(NCc3ccccc3)ncnc21)NCc1ccc2c(c1)OCO2	-29.6%	?	?	-29.7%	-1.7%	-3.4%
CC1(C2CCN(Cc3c[nH]c4ccccc34)CC2)NC(=O)N(CCN2CCOCC2)C1=O (stereo unspecified)	.	i	.	.	.	.
O=C1C=C(c2ccc3[nH]ccc3c2)C[C@@H](c2ccc(Cl)cc2)C1	0.0%	?	?	-23.0%	11.2µM*	?
CCn1c2ccccc2c2nnc(NN)nc21	-15.9%	i	-1.6%	-20.1%	?	2.9%
Cc1ccc(N2CC(C)Cn3c2nc2c3c(=O)n(Cc3cccc(Cl)c3)c(=O)n2C)cc1 (stereo unspecified)	.	.	.	17.3%	6.4%	.
Cc1ccc(CNC(=O)CN(c2cccc(C)c2C)S(=O)(=O)c2ccccc2)cc1	-30.8%	i	.	-13.2%	?	.
CC1(C)S[C@@H]2[C@H](NC(=O)C(N)c3ccccc3)C(=O)N2[C@H]1C(=O)OC1OC(=O)c2ccccc21 (stereo partly specified)	.	i	.	.	.	.
COc1ccc(NC(=S)Nc2nc(CC(=O)Nc3ccccc3OC)cs2)cc1	-7.3%	i	3.55µM*	-29.6%	?	5.01µM*
COc1cc(NC(=O)COc2ccccc2[N+](=O)[O-])ccc1NC(=O)c1cccs1	?	12.6µM*	?	-50.0%	?	?
C=CCC[C@@H](Cc1ccc(F)cc1)C(=O)OC[C@@H](Cc1c[nH]c2ccccc12)NC(=O)[C@@H](CC=C)CC(=O)NCCO	?	31.6µM*	-27.6%	-71.5%	?	-29.0%
COc1ccc2c(c1)[nH]c1c(N3CCSCC3)ncnc12	?	i	?	-29.6%	0.0%	14.6µM*
CSc1nc2ccccc2cc1/C=C(\C#N)c1ccc(Cl)c(Cl)c1	36.4%	i	-5.1%	-13.8%	16.9%	-6.2%
O=C(CSc1nnc(-c2ccccc2)n1Cc1ccco1)Nc1ccc(S(=O)(=O)N2CCCC2)cc1	-17.8%	i	-4.1%[9.24 µM]	-22.9%	-25.7%	7.08µM*
COc1ccc(C2CC(c3c(O)cc(C)oc3=O)=NCCS2)c(OC)c1 (stereo unspecified)	111.4%	?	1.3µM*	-26.1%	?	1.3µM*
Cn1c(C(c2cc3ccccc3n2C)c2cc3ccccc3n2C)cc2ccccc21	.	.	.	-99.7%	?	.
O=C(CCl)N1c2ccccc2OCC1c1ccccc1 (stereo unspecified)	-3.2%	?	-5.1%	18.6%	0.0%	-7.1%
C/C(=N\NC(N)=S)c1cc(-c2ccccc2)c(-c2ccccc2)s1	?	?	?	-41.0%	12.6µM*	?
O=C(c1ccc2c(=O)n(CCc3ccccc3)c(=O)[nH]c2c1)N1CCN(c2ccc(Cl)cc2)CC1	-19.7%	?	.	-19.6%	4.47µM*	.
COc1ccccc1CNCC(O)(c1ccc(F)cc1)c1ccc(F)cc1	.	?	-17.2%	-48.5%	?	-12.3%
COc1ccccc1NC(=O)Cc1csc(NC(=S)Nc2ccccc2)n1	-12.6%	?	3.55µM*	-37.3%	14.1µM*	3.16µM*
CCCN(C(=O)Cn1nc(Cc2cccnc2)c2ccccc2c1=O)c1ccc(C(C)C)cc1	.	.	.	12.6µM*	20µM*	.
O=C(NNc1ccccc1)OCc1ccccc1	.	i	?	-10.7%	0.2%	3.26µM*
SMILES	ATXN2 expr inh	S2 tox	HT1080NT lethal	HepG2 viability	TGFb inhibitor	HT1080 IDH1KD tx
CCCC(=O)OCCNc1cc(SCc2ccco2)c2nonc2c1[N+](=O)[O-]	-35.5%	i	?	5.3%	28.4%	23.1µM*
Cc1nc2c(O)c3c(c(O)c2nc1C)C1C=CC3CC1	28.2µM*	5.62µM*	?	-106.4%	?	16.4µM*
COc1ccc(-c2noc(N3CCC(C(=O)N(C)c4cc(Cl)ccc4OC)CC3)n2)cc1	?	?	.	-25.2%	?	.
COc1ccc(C(=O)Nc2ccc(O)c3c(=O)cc(-c4cccc(Cl)c4)oc23)cc1	-18.6%	4.47µM*	?	-6.2%	-1.3%	?
CC1CCCC(NCC(O)COC(c2ccc(F)cc2)c2ccc(F)cc2)C1C (stereo unspecified)	?	?	16.4µM*	22.4µM*	?	20.6µM*
COc1ccc(/C=N/NC(=O)c2[nH]c3ccc(Br)cc3c2-c2ccccc2)cc1	-27.1%	i	0.0366µM*	-34.5%	?	0.0052µM*
COc1ccc(C(=O)CSc2nc(SC)ns2)cc1OC	9.6%	i	-2.3%	27.0%	37.6%	2.7%
CCOc1cc(CNC(=O)CSc2n[nH]c(-c3ccccc3)n2)cc(OCC)c1OCC	.	.	.	-33.7%	?	.
N/C(=N\OC(=O)/C=C/c1ccccc1Cl)c1ccccn1	15.8µM*	i	?	0.7%	-2.8%	8.3%
O=S(=O)(Nc1cc(Br)cc2cccnc12)c1ccccc1	.	.	.	0.9%	8.91µM*	.
O=C(CCl)N1c2ccccc2SCC1c1ccccc1 (stereo unspecified)	?	20µM*	4.61µM*	-103.7%	?	5.8µM*
CCOc1cc(CNC2CCCC2)cc(Cl)c1OCc1ccccc1	-16.0%	?	20.6µM*	-115.7%	0.0%	?
Cc1ccc(OCC(=O)Nc2cccc(C(=O)OCc3cc(=O)n4c(C)csc4n3)c2)cc1	.	.	.	-18.8%	?	.
CN1CCN(CC#CCn2c3ccccc3c3ccccc32)CC1	25.1µM*	?	?	-36.4%	-27.0%	?
CCN(CC)c1ccc(/C=N/NC(=O)CNC(=O)C2COc3ccccc3O2)c(O)c1 (stereo unspecified)	?	i	?	-20.7%	?	?
Cc1cccc(OC(=O)c2snnc2C)c1	-7.5%	i	.	5.5%	0.7%	.
O=C(NC1CCCCC1)C(C1CC1)n1c(=O)c(-c2cc3ccccc3[nH]2)nc2ccccc21 (stereo unspecified)	.	.	?	.	.	-46.9%
CCOC(=O)c1coc(C(=O)OCC)c1C(=O)OCC	3.6%	i	2.1%	7.5%	23.1%	13.4%
NC(=O)C1CCCN(Cc2ccc3c(c2)CN(Cc2ccccc2)CCO3)C1 (stereo unspecified)	.	i	.	.	.	.
Cc1ccc(C)c2c1c1ccccc1n2C	4.5%	i	9.6%	-24.0%	0.0%	6.9%
COc1cccc(CN2CCC(c3nnc(SCC4CCCO4)n3C)CC2)c1O (stereo unspecified)	.	i	.	.	.	.
